From PubChem BioAssay (Tox21)
Inconclusive results are not listed. Activity calls are given as the source filed them. Unless noted, the call rests on the fitted dose curve; in most records, active means well fitted curve in the direction sought with a large enough effect in the repeat runs; inconclusive means weak or mixed curves; inactive means no such curve, though single readings can be large; an effect the other way counts as inactive or inconclusive.

Legend:
[1] = A CellTox Green Cytotoxicity Assay to monitor cytotoxicity in HepG2 cells - 8 hour (AID 1224890); further: nearly all actives have a fitted effect of over 45% in size
Procedure, shortened: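 Cells and non-lytic dye reagent are dispensed together (600 HepG2 cells/well) and incubated 5 h before DMSO compound transfer. Kinetic fluorescence is then recorded in the same wells during 40 h at 37 C.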

[2] = qHTS assay to identify small molecule antagonists of the estrogen receptor alpha (ER-alpha) signaling pathway using the BG1 cell line in the presence of 0.1 nM 17-beta-estradiol - cell viability counter screen (AID 1259241); further: nearly all actives have a fitted effect of over 40% in size; further: potency means the concentration at half of the fitted maximal effect
Procedure, shortened: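 Following 5 days in phenol red-free medium with charcoal-stripped serum, VM7Luc4E2 cells received test compounds alongside 0.1 nM 17beta-estradiol (final) at 37C for 22 hr. Live cells were then quantified via protease-substrate fluorescence.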

[3] = qHTS assay to identify small molecule antagonists of the androgen receptor (AR) signaling pathway using the MDA cell line in the presence of 0.5 nM R1881 - cell viability counter screen (AID 1259242); further: nearly all actives have a fitted effect of over 45% in size
Procedure, shortened: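 Steps: plate MDA-kb2 cells, rest 5 hr at 37C without CO2; pin in compounds in DMSO; add R1881 to 0.5 nM final; incubate 16 hr; add CellTiter-Fluor, 30 min; read fluorescence.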

[4] = qHTS assay to identify small molecule HDAC inhibitors (AID 1259364);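 further: wild-type HCT-116 cells with endogenous class I/II HDAC activity; top concentration of the series differs between compounds; nearly all actives have a fitted effect of over 45% in size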
Procedure, shortened: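 Cells (HCT-116, wild type) are seeded at 1,500 per well, incubated overnight, treated with compound in DMSO for 2 hr, then developed with HDAC-Glo I/II reagent for 30 min at room temperature.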

[5] = qHTS assay to identify small molecule HDAC inhibitors - cell viability counter screen (AID 1259365); further: series mostly up to about 92 µM; nearly all actives have a fitted effect of over 50% in size
Procedure, shortened: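 HCT-116 wild-type, overnight attachment; 2hr drug exposure, 37C; CellTiter-Glo luminescent ATP readout after 30min RT.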

[6] = qHTS assay to identify small molecule agonists of the sonic hedgehog signaling (Shh) pathway - cell viability counter screen (AID 1259366); further: nearly all actives have a fitted effect of over 50% in size; further: potency means the concentration at half of the fitted maximal effect
Procedure, shortened: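 Compounds in DMSO were pin-transferred onto 3T3 Gli1-Luc cells that had settled 4hr; plates then stood 24hr at 37C and 5% CO2. One hour before the end, CellTiter-Fluor was added and fluorescence recorded.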

[7] = qHTS assay to identify small molecule antagonists of the sonic hedgehog signaling (Shh) pathway - cell viability counter screen (AID 1259367); further: nearly all actives have a fitted effect of over 55% in size; further: potency means the concentration at half of the fitted maximal effect
Procedure, shortened: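 Viability was read by CellTiter-Fluor fluorescence in the same wells, reagent added 23 hr into compound treatment and incubated 1 hr at 37C. The 3T3 Gli1-Luc reporter cells (2,000/well) received conditioned medium after compound and ran 24 hr.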

[8] = qHTS assay to identify small molecule agonists of the sonic hedgehog signaling (Shh) pathway (AID 1259368; calls by dose curve;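 further: NIH/3T3-derived 3T3Gli1-Luc cells carrying a stable Gli1-driven firefly luciferase reporter; series mostly up to about 92 µM; nearly all actives have a fitted effect of over 15% in size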)
Procedure, shortened: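 Cells of a mouse NIH/3T3 clone stably expressing luciferase under the Gli1 transcriptional response element are exposed to test chemicals for 24 hr at 37 C. Pathway activation is detected as a rise in luminescence.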

[9] = qHTS assay to identify small molecule antagonists of the sonic hedgehog signaling (Shh) pathway (AID 1259369; calls by dose curve; further: nearly all actives have a fitted effect of over 45% in size; further: potency means the concentration at half of the fitted maximal effect)
Procedure, shortened: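 Cells are plated and held 4hr at 37 C, compounds (DMSO) are pinned in, conditioned medium is added to stimulate the pathway, and after 24hr luciferase reagent is added for 30min before luminescence is read.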

[10] = molecular target: Estrogen receptor beta (Homo sapiens) (UniProt Q92731); experiment: qHTS assay to identify small molecule agonists of the estrogen receptor beta (ER-beta) signaling pathway (AID 1259377; active means well fitted activation curve with a large enough effect in the signal ratio in the repeat runs, not every such curve was filed as active; the % refers to the signal ratio)
Procedure, shortened: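 qHTS in ER-beta-UAS-bla HEK293T cells: 6 hr settling, then 16 hr compound at 37C, then LiveBLAzer substrate 2 h at RT before fluorescence reading.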

[11] = qHTS assay to identify small molecule agonists of the androgen receptor (AR) signaling pathway in the presence of an antagonist - cell viability counter screen (AID 1259379); further: nearly all actives have a fitted effect of over 25% in size; further: potency means the concentration at half of the fitted maximal effect
Procedure, shortened: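 Cytotoxicity is assessed by CellTiter-Fluor in MDA-kb2 cells carrying an MMTV-driven luciferase reporter. Cells receive 3.0uM nilutamide plus compounds at 15 concentrations and incubate 16 hr at 37C without CO2 before fluorescence reading.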

[12] = qHTS assay to identify small molecule agonists of the estrogen receptor beta (ER-beta) signaling pathway - cell viability counter screen (AID 1259380); further: nearly all actives have a fitted effect of over 30% in size; further: potency means the concentration at half of the fitted maximal effect
Procedure, shortened: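 Cytotoxicity is measured in parallel with the reporter screen: after 16 hr compound exposure at 37C and a 2 hr LiveBLAzer step, CellTiter-Glo is added to the same ER-beta-UAS-bla HEK293T wells and luminescence read after 30 min.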

[13] = qHTS assay to identify small molecule antagonists of the estrogen receptor beta (ER-beta) signaling pathway - cell viability counter screen (AID 1259382);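 further: HEK293T cells carrying ER-beta-UAS-bla reporter stimulated with estradiol; series mostly up to about 92 µM; nearly all actives have a fitted effect of over 55% in size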
Procedure, shortened: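 Cytotoxicity counter screen multiplexed with the beta-lactamase antagonist assay: GripTite HEK293T ER-beta-bla cells were treated 16 hr with test chemicals in the presence of 1nM 17-beta-estradiol, and viability was measured by CellTiter-Glo.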

[14] = molecular target: Estrogen receptor beta (Homo sapiens) (UniProt Q92731); experiment: qHTS assay to identify small molecule antagonists of the estrogen receptor beta (ER-beta) signaling pathway (AID 1259378; active means well fitted inhibition curve with a large enough effect in the signal ratio in the repeat runs, not every such curve was filed as active; the % refers to the signal ratio)
Procedure, shortened: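 Antagonist mode: compounds added to beta-lactamase reporter HEK293T ER-beta-UAS cells stimulated with E2 (1nM final), 16 hr at 37C. LiveBLAzer B/G FRET substrate, 2 hours room temperature, fluorescence read-out.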

[15] = qHTS assay to identify small molecule agonists or antagonists of the thyroid stimulating hormone receptor (TSHR) signaling pathway - wild type cell line counter screen (AID 1259384; calls by dose curve)
Procedure, shortened: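 Counter screen in untransfected Hek293: compounds (15-point titration, triplicate) plus phosphodiesterase inhibitor Ro20-1724 added after 18 h plating; 30 min RT. Intracellular cAMP via competitive d2/cryptate immunoassay, 1 h incubation.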

[16] = molecular target: Androgen receptor (Homo sapiens) (UniProt P10275); experiment: qHTS assay to identify small molecule antagonists of the androgen receptor (AR) signaling pathway using the MDA cell line in the presence of 0.5 nM R1881 (AID 1259243); further: nearly all actives have a fitted effect of over 50% in size
Procedure, shortened: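 Stably transfected MDA-kb2 cells express luciferase from an MMTV promoter bearing both AR and GR response elements. Compounds plus 0.5 nM R1881 (final) were incubated 16 hr at 37C without CO2, then luminescence measured.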

[17] = molecular target: Estrogen receptor (Homo sapiens) (UniProt P03372); experiment: qHTS assay to identify small molecule antagonists of the estrogen receptor alpha (ER-alpha) signaling pathway using the BG1 cell line in the presence of 0.1 nM 17-beta-estradiol (AID 1259244); further: nearly all actives have a fitted effect of over 50% in size; further: potency means the concentration at half of the fitted maximal effect
Procedure, shortened: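 Antagonist mode: compounds in DMSO are pinned onto VM7Luc4E2 reporter cells, 0.1 nM final 17beta-estradiol is added, and after 22 h at 37C luciferase luminescence is measured with ONE-Glo.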

[18] = molecular target: Androgen receptor (Homo sapiens) (UniProt P10275); experiment: qHTS assay to identify small molecule agonists of the androgen receptor (AR) signaling pathway in the presence of an antagonist (AID 1259381; calls by dose curve; further: nearly all actives have a fitted effect of over 15% in size)
Procedure, shortened: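 Agonist-mode confirmation screen: human MDA-kb2 cells stably expressing luciferase under an MMTV promoter bearing AR and GR response elements, co-treated with 3.0uM nilutamide (final). Luminescence measured after 16hr compound incubation.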

[19] = molecular target: Estrogen receptor (Homo sapiens) (UniProt P03372); experiment: qHTS assay to identify small molecule agonists of the estrogen receptor alpha (ER-alpha) signaling pathway in the presence of an antagonist (AID 1259383; calls by dose curve; further: top concentration of the series differs between compounds; nearly all actives have a fitted effect of over 15% in size)
Procedure, shortened: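 Agonist-mode confirmation in the presence of the ER antagonist ICI-182,780 at 10.0nM final. Breast-derived VM7Luc4E2 reporter cells were exposed to compounds for 22hr, and ERE-driven luciferase was quantified by luminescence.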

[20] = qHTS assay to identify small molecule phospholipidosis (PLD) inducers (AID 1259344; active means well fitted curve in the direction sought with a large enough effect; an effect the other way counts as inactive or inconclusive)
Procedure, shortened: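 Phospholipid accumulation was scored by imaging: fixed, Hoechst-counterstained HepG2 cells stained with LipidTOX Red after 24 h compound exposure at 37 C. Read-outs were pit count and pit intensity per well or per cell, with amiodarone and DMSO controls.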

Measured: Potency

Chain of Estrogen receptor beta (Homo sapiens) (Q92731 whole entry, looked up): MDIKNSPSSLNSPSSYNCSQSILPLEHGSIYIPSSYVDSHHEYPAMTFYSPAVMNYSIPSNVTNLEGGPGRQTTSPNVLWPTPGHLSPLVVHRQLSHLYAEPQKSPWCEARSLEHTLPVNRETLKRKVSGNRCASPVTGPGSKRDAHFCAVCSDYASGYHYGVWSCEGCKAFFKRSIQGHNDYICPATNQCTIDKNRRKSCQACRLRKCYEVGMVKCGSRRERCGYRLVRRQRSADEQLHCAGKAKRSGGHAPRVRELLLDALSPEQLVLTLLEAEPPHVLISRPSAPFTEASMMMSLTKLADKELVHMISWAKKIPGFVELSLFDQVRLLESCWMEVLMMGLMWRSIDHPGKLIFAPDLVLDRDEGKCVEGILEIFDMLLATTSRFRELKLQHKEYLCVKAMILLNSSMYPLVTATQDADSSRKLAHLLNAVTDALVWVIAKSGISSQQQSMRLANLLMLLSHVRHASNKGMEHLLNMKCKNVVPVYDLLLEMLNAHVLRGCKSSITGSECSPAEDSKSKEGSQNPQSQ
Chain of Estrogen receptor (Homo sapiens) (P03372 whole entry, looked up): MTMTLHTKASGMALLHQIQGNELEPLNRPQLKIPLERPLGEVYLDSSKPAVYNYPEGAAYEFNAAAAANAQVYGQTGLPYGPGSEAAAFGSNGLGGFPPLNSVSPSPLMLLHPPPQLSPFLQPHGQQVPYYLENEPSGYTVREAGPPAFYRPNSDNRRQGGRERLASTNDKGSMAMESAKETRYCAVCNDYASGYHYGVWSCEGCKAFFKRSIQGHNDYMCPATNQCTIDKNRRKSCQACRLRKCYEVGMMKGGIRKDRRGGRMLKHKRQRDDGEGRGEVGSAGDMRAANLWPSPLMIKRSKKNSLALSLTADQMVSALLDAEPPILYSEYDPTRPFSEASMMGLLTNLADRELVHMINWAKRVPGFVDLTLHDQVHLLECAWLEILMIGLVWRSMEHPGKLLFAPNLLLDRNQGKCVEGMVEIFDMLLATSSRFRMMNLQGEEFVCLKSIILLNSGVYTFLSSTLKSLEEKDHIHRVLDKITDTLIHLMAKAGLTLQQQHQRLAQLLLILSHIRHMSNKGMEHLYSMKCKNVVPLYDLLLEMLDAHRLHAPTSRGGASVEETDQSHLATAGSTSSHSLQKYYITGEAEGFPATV
Chain of Androgen receptor (Homo sapiens) (P10275 whole entry, looked up): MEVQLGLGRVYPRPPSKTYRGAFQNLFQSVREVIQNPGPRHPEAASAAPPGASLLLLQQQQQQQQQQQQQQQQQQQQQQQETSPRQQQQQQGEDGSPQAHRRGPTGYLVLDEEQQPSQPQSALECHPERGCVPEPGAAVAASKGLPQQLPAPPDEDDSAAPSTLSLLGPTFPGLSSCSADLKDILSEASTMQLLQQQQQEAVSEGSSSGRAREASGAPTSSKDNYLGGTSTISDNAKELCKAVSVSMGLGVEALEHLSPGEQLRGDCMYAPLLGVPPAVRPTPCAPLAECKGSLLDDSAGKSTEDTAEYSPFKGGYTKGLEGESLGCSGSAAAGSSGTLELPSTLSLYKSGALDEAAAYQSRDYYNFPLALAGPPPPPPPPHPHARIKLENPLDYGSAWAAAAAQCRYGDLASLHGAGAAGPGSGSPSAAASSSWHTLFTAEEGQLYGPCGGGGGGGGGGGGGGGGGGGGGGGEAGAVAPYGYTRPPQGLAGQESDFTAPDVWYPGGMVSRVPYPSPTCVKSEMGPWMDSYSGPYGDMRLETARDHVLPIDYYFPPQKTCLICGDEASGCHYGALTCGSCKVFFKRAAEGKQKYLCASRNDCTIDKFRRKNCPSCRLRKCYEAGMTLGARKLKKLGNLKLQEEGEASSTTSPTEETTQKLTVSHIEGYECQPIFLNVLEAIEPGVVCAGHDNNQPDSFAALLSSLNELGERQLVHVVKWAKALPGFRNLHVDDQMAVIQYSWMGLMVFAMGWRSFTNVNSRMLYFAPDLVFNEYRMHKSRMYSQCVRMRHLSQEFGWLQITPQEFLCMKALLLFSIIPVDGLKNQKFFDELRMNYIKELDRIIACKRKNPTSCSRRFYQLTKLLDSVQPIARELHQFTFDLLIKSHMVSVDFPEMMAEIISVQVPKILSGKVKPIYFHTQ

Nc1ccccc1Nc1ccccc1
active: [6] 68.8 µM | [7] 54.6 µM | [9] 2.74 µM
not listed: [14] | [15] | [16] | [17] | [18] | [19] | [20]
inactive: all other assays above

O=C(Nc1ccc2c(c1)Cc1ccccc1-2)C(F)(F)F
not listed: [4] | [10] | [16] | [17] | [18] | [19] | [20]
inactive: all other assays above

C=C[Si](OCC)(OCC)OCC
not listed: [11] | [16] | [17] | [18] | [19] | [20]
inactive: all other assays above

CCC[Si](OC)(OC)OC
not listed: [3] | [9] | [20]
inactive: all other assays above

CCCCCCCCC(=O)OCC(C)OC(=O)CCCCCCCC (stereo unspecified)
not listed: [16] | [17] | [18] | [19] | [20]
inactive: all other assays above

C=CC(C)(O)CC/C=C(/C)CCC=C(C)C (stereo unspecified)
not listed: [9] | [15] | [16] | [17] | [18] | [19] | [20]
inactive: all other assays above

Cc1c(Cl)cccc1Nc1ccccc1C(=O)O
not listed: [3] | [7] | [10] | [13] | [14] | [16] | [18]
inactive: all other assays above

CO[C@@H]1COCC[C@@H]1N[C@@H]1CC[C@@](C(=O)N2CCc3ncc(C(F)(F)F)cc3C2)(C(C)C)C1
not listed: [7] | [14] | [16] | [17] | [18] | [19] | [20]
inactive: all other assays above

CC(C)C[C@H](NC(=O)[C@H](Cc1ccccc1)NC(=O)c1cnccn1)B(O)O
active: [2] 0.266 µM | [17] 0.0596 µM | [6] 1.06 µM | [7] 5.31 µM | [11] 0.0473 µM | [12] 4.22 µM
inactive: [1] | [20] | [4] | [5] | [8] | [9] | [19] | [15]

C=CC(C)CCC=C(C)C (stereo unspecified)
not listed: [10] | [16] | [17] | [18] | [19] | [20]
inactive: all other assays above

O=C(O)CNc1ccccc1
not listed: [10] | [14] | [16] | [17] | [18] | [19] | [20]
inactive: all other assays above

O=C(O)c1cc(C(=O)O)cc([N+](=O)[O-])c1
not listed: [10] | [14] | [16] | [17] | [18] | [19] | [20]
inactive: all other assays above

O=C(O)COCC(=O)O
not listed: [10] | [14] | [16] | [17] | [18] | [19] | [20]
inactive: all other assays above

O=C(NC1CCN(CCc2c[nH]c3ccccc23)CC1)c1ccccc1
inactive: [1] | [2] | [3] | [5] | [7] | [8] | [10] | [14] | [13] | [15]

Cc1nc2sccn2c(=O)c1CCN1CCC(=C(c2ccc(F)cc2)c2ccc(F)cc2)CC1
active: [12] 13.3 µM
not listed: [9] | [13] | [14] | [16] | [17] | [18] | [20]
inactive: all other assays above

CC/C=C\CCO
not listed: [10] | [15] | [16] | [17] | [18] | [19] | [20]
inactive: all other assays above

Clc1cc(Cl)c2c(c1)N=C1CCCCCN1C2
not listed: [3] | [4] | [10] | [12] | [14] | [16] | [18] | [20]
inactive: all other assays above

C(/C=C/C=C/Nc1ccccc1)=Nc1ccccc1
not listed: [3] | [7] | [9] | [11] | [15] | [16] | [18] | [20]
inactive: all other assays above

O=C(O)c1ccccc1[N+](=O)[O-]
not listed: [3] | [16] | [17] | [18] | [19] | [20]
inactive: all other assays above

CCCCCCCCS
not listed: [3] | [11] | [15] | [16] | [18] | [20]
inactive: all other assays above
